Reference: PubChem BioAssay
Inconclusive results are not listed. Activity calls are given as the source filed them.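 The calls were made as follows, unless noted: active = normalized viability below 100% at a tested concentration; inactive = the rest.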

Legend:
[1] = viability loss in pontine glioma line – cell-based, SU-DIPG-XVII, MIPE5.0, CellTiter-Glo, qHTS, dose response (AID 1347060; cut-off not given, nearly all actives have AC50 up to about 26 µM;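 also: cells exposed to compound for 48 hours before viability readout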); conditions: CellTiter-Glo ATP luminescence
[2] = viability loss in pontine glioma line – cell-based, JHH-DIPG-1, MIPE4.0, CellTiter-Glo, qHTS, dose response (AID 1347062; cut-off not given, nearly all actives have AC50 up to about 27 µM;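 also: cells exposed to compound for two days before readout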); conditions: JHH-DIPG-1 viability, CellTiter-Glo ATP luminescence
[3] = viability loss in pontine glioma line – cell-based, SU-DIPG-IV, MIPE4.0, CellTiter-Glo, qHTS, dose response (AID 1347063; cut-off not given, nearly all actives have AC50 up to about 30 µM;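 also: compound exposure lasted 48 hours before the viability readout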); conditions: CellTiter-Glo ATP luminescence
[4] = viability loss in pontine glioma line – cell-based, SU-DIPG-XIII, MIPE5.0, CellTiter-Glo, qHTS, dose response (AID 1347064; cut-off not given, nearly all actives have AC50 up to about 23 µM;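 also: cells exposed to compound for 48 hours before the viability read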); conditions: CellTiter-Glo ATP luminescence
[5] = viability loss in pontine glioma line – cell-based, SU-DIPG-XXV, MIPE5.0, CellTiter-Glo, qHTS, dose response (AID 1347065; cut-off not given, nearly all actives have AC50 up to about 26 µM;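 also: cells exposed to compound for 48 hours before ATP readout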); conditions: CellTiter-Glo ATP luminescence
[6] = growth inhibition of DIPG cells – cell-based, MIPE4.0 library, CellTiter-Glo luminescence, qHTS (AID 1347066; cut-off not given, nearly all actives have AC50 up to about 30 µM;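 also: cells exposed to compound for 48 hours before readout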); conditions: SU-DIPG-VI viability, CellTiter-Glo ATP luminescence
[7] = JHH-DIPG-1 glioma cell viability, MIPE5.0 library, CellTiter-Glo luminescence, qHTS (AID 1347067; cut-off not given, nearly all actives have AC50 up to about 26 µM;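 also: cells exposed to compound for 48 hours before readout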); conditions: JHH-DIPG-1 glioma viability, CellTiter-Glo ATP luminescence
[8] = growth inhibition of DIPG cells – cell-based, MIPE5.0 library, qHTS (AID 1347068; cut-off not given, nearly all actives have IC50 up to about 30 µM;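 also: cells exposed to compound for 48 hours before viability readout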); conditions: SU-DIPG-XXV viability
[9] = compounds altering HSF1 focus formation in cells – imaging, Selleck Cancer Library (AID 1347162; in the data active = plate-normalised HSF1 focus index below about 0.46); conditions: human cells, HSF1 nuclear foci imaging, at 10 µM; SSMD: measured here: HSF1 foci SSMD mean; cell count: measured here: cell number; plate-normalised HSF1 focus index: stronger effect = lower value
[10] = drug combination growth inhibition, ovarian cancer – cell-based, oncology-focused library, rucaparib conditional, profiling panel (AID 1508598); conditions: patient-derived ovarian cancer cells, CellTiter-Glo viability, 144 h, stronger effect = lower value

CC[C@@H]1C(=O)N(C)c2cnc(Nc3ccc(C(=O)NC4CCC(N5CCN(CC6CC6)CC5)CC4)cc3OC)nc2N1C(C)C (stereo partly drawn)
inactive: plate-normalised HSF1 focus index [9] 1.16 | viability ([10]; at 0.000305 µM, OCI-C5x cells, with rucaparib 10 µM, 100% = cells with rucaparib alone) 101% | viability ([10]; at 0.000305 µM, OCI-C5x cells, without rucaparib) 104% | viability ([10]; at 0.000305 µM, OCI-P5x cells, without rucaparib) 102% | viability ([10]; at 0.00122 µM, OCI-C5x cells, with rucaparib 10 µM, 100% = cells with rucaparib alone) 107% | viability ([10]; at 0.00122 µM, OCI-C5x cells, without rucaparib) 102% | viability ([10]; at 0.00122 µM, OCI-P5x cells, with rucaparib 20 µM, 100% = cells with rucaparib alone) 100%
7310: cell count [9]
4.31: SSMD [9]
active: AC50 [1] 0.0742 µM | AC50 [2] 6.62 µM | AC50 [3] 2.35 µM | AC50 [4] 5.9 µM | AC50 [5] 0.0525 µM | AC50 [6] 20.9 µM | AC50 [7] 4.17 µM | IC50 [8] 6.61 µM | viability ([10]; at 0.000305 µM, OCI-P5x cells, with rucaparib 20 µM, 100% = cells with rucaparib alone) 97.4% | viability ([10]; at 0.00122 µM, OCI-P5x cells, without rucaparib) 95.9% | viability ([10]; at 0.00488 µM, OCI-C5x cells, with rucaparib 10 µM, 100% = cells with rucaparib alone) 89.2% | viability ([10]; at 0.00488 µM, OCI-C5x cells, without rucaparib) 87.7% | viability ([10]; at 0.00488 µM, OCI-P5x cells, with rucaparib 20 µM, 100% = cells with rucaparib alone) 84.5% | viability ([10]; at 0.00488 µM, OCI-P5x cells, without rucaparib) 26.8% | viability ([10]; at 0.0195 µM, OCI-C5x cells, with rucaparib 10 µM, 100% = cells with rucaparib alone) 51.8% | viability ([10]; at 0.0195 µM, OCI-C5x cells, without rucaparib) 43.7% | viability ([10]; at 0.0195 µM, OCI-P5x cells, with rucaparib 20 µM, 100% = cells with rucaparib alone) 64.2% | viability ([10]; at 0.0195 µM, OCI-P5x cells, without rucaparib) 18.3% | viability ([10]; at 0.0781 µM, OCI-C5x cells, with rucaparib 10 µM, 100% = cells with rucaparib alone) 49.3% | viability ([10]; at 0.0781 µM, OCI-C5x cells, without rucaparib) 32.9% | viability ([10]; at 0.0781 µM, OCI-P5x cells, with rucaparib 20 µM, 100% = cells with rucaparib alone) 67.2% | viability ([10]; at 0.0781 µM, OCI-P5x cells, without rucaparib) 20.5% | viability ([10]; at 0.313 µM, OCI-C5x cells, with rucaparib 10 µM, 100% = cells with rucaparib alone) 41.4% | viability ([10]; at 0.313 µM, OCI-C5x cells, without rucaparib) 36.3% | viability ([10]; at 0.313 µM, OCI-P5x cells, with rucaparib 20 µM, 100% = cells with rucaparib alone) 70.1% | viability ([10]; at 0.313 µM, OCI-P5x cells, without rucaparib) 17.3% | viability ([10]; at 1.25 µM, OCI-C5x cells, with rucaparib 10 µM, 100% = cells with rucaparib alone) 26.6% | viability ([10]; at 1.25 µM, OCI-C5x cells, without rucaparib) 25.2% | viability ([10]; at 1.25 µM, OCI-P5x cells, with rucaparib 20 µM, 100% = cells with rucaparib alone) 9.33% | viability ([10]; at 1.25 µM, OCI-P5x cells, without rucaparib) 13.8% | viability ([10]; at 5 µM, OCI-C5x cells, with rucaparib 10 µM, 100% = cells with rucaparib alone) 4.03% | viability ([10]; at 5 µM, OCI-C5x cells, without rucaparib) 21.5% | viability ([10]; at 5 µM, OCI-P5x cells, with rucaparib 20 µM, 100% = cells with rucaparib alone) 1.64% | viability ([10]; at 5 µM, OCI-P5x cells, without rucaparib) 12.5%
